# A549 viability: kills or reduces viability of A549 cells in Nrf2 counter-screen; A549 ARE-Fluc cells, CellTiter-Fluor viability, 18-24 h; Potency, µM (top dose mostly 46 µM), most hits filed as inhibitors; 390,000 tested, 0.16% active
#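 Cytotoxicity counterscreen: CellTiter-Fluor fluorescence was measured in A549 ARE_Fluc cells after 18-24 h of compound exposure in a concentration series. The subsequent BugLite luminescent read reports ARE-luciferase activity.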
# Nrf2 block: Nrf2 pathway inhibition; A549 ARE-Fluc reporter, luciferase luminescence, 18-24 h; AID 504444; 360,000 tested, 2.1% active; Potency, µM (highest dose often 46 µM), hits mostly inhibitors; also: nearly all actives have a fitted effect of over 60% in size
#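 Reporter: ARE-Fluc in A549. Exposure: 18-24 h, 37 °C, 5% CO2, 5% FBS OPTI-MEM. Readouts: fluorescent cytotoxicity (CellTiter-Fluor), then luminescent Nrf2 signal after BugLite.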
# HepG2 viability: kills HepG2 cells in TGF-b inhibitor counter-screen. HepG2 CAGA-GFP viability, ATP luminescence, 18 h. Potency, µM (series often up to 46.1 µM), most hits filed as cytotoxic. 410,000 tested, 0.76% active. AID 588856
#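 CellTiter-Glo luminescence gave cytotoxicity after 18 hours at 37 degrees C. The cells were HepG2 CAGA-GFP in 1% FBS DMEM, stimulated with 500 pg/mL TGF-beta after compound addition. %Activity was normalised to no-cell wells (complete cell-killing) and DMSO (no toxicity), and curves were fitted and classified.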
# TGFb inhibitor: TGF-b pathway inhibition. HepG2 CAGA-GFP TGF-b/SMAD3 reporter, GFP fluorescence, 18 h; TGF-beta stimulated, 500 pg/mL final. Potency, µM (doses to about 46.1 µM), hits mostly inhibitors. 410,000 tested, 1.2% active; also: nearly all actives have a fitted effect of over 65% in size
#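 Using HEPG2 CAGA-GFP reporter cells at 1000 cells/well, we pinned test compounds, stimulated with recombinant TGF-beta (500 pg/mL final) and measured total well GFP after 18 h.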
# Nrf2 activator: activates Nrf2 signaling; AID 624171; 410,000 tested, 0.31% active; AREc32 ARE-luciferase reporter (MCF7-derived line), luminescence, 24 h; Potency, µM (top dose mostly 46.1 µM), most hits filed as activators; also: nearly all actives have a fitted effect of over 65% in size
#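 For detection, Steady-Glo was added and plates sat 30 min at RT; before that, AREc32_Fluc cells grown overnight in OPTI-MEM/5% FBS had been treated with 23 nL compound for 24 hr at 37 deg C.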
# A number is an active result; i = inactive; ? = inconclusive; nt = no result shown; [ ] = remark or other dose. Only some compounds are listed: those with a hit (about 3.6% of all), similar ones and a draw of the others. Calls follow the shape of the dose curve; as a rule, active = well fitted curve in the direction sought with a large enough effect; inconclusive = small, poorly fitted or top-dose-only effect, or another doubt; inactive = no such curve, though single readings can be large; an effect the other way counts as inactive or inconclusive.
SMILES,A549 viability,Nrf2 block,HepG2 viability,TGFb inhibitor,Nrf2 activator
CC(C)c1ccc(S(=O)(=O)/N=C2/C=C(Sc3ncn[nH]3)C(=O)c3ccccc32)cc1,?,18µM,10µM,7.9µM,i
CCOC(=O)/C=C/C(=O)Nc1cccc([N+](=O)[O-])c1,?,?,13µM,11µM,i[9.22 µM]
C=C1C(=O)[C@]23C[C@H]1CCC2[C@]1(C)C(=O)CC[C@@](C)(C(=O)O)C1C[C@@H]3O (some centres undefined),nt,nt,i,?,?
CCc1nn(CC(=O)N2CCN(c3cccc(C(F)(F)F)c3)CC2)c(=O)c2cccn12,i,i,i,i,i
FC(F)(F)c1ccc(Sc2nnc(-c3cccs3)n2CC2CCCO2)nc1 (centres undefined),i,i,i,i,i
COc1ccc(-c2cc(C(F)(F)F)nc(SCC(=O)Nc3cc(C)on3)n2)cc1,i,i,i,i,i
O=C(CCN1CCC(c2ccccc2)C1)c1ccc2c(c1)OCCO2 (centres undefined),i,i,i,?,8.9µM
Cc1ccc(C)c(N2CCN(CCCNC(=O)c3cnn(-c4ccc(F)cc4)c3C3CCN(C(=O)OC(C)(C)C)CC3)CC2)c1,18.4µM,?,i,i,i
Cc1ccc(CC(=O)N2CCC(c3nc4c(nnn4Cc4ccccc4)c(=O)[nH]3)CC2)cc1,i,i,i,?,i
CCOC(=O)c1cc(-c2ccccc2)n(CC(=O)NCc2ccc(C)cc2)c1C,i,nt,i,i,i
COC(=O)CSc1nnc(-c2sc3ccccc3c2Cl)o1,i,16.4µM,i,i,i
COc1ccc(Cn2c(SCc3ccc(C(=O)NC4CCCCC4)cc3)nc3ccncc32)cc1,i,13µM,i,13µM,i
Cc1ccc(S(=O)(=O)NC(=O)Nc2cc(C)ccc2F)cc1,i,nt,i,i,i
COc1cccc(N2C(N)=NC(N)=NC2(C)C)c1,i,nt,i,i,i
COc1ccc(-c2csc(NC(=O)c3ccccc3F)n2)cc1,i,i,i,i,i
Cc1cccc(C)c1OCC(=O)N[C@@H](Cc1ccccc1)[C@@H](O)C[C@H](Cc1ccccc1)NC(=O)[C@H](C(C)C)N1CCCNC1=O,nt,nt,i,12.6µM,nt
COc1ccc(/C=C2\SC(c3ccc(C)cc3)=NC2=O)cc1OC,i,16µM,i,?,i
CCC(=O)NC(=S)Nc1ccc(NC(=O)c2ccc([N+](=O)[O-])cc2)cc1,i,i,i,i,i
COc1ccccc1OCC(=O)NNC(=O)CSC(=S)N1CCCC1,i,i,i,i,i
CC1=C(C(=O)OCc2ccc(C)cc2)C(c2ccccc2F)CC(=O)N1 (centres undefined),i,?,i,11.2µM,i
Cc1ccc(S(=O)(=O)N2[C@@H](c3ccc(C(C)(C)C)cc3)C(C(=O)O)=CC[C@H]2c2ccc(C(C)C)cc2)cc1,?,2.9µM,i,?,i
CCN1CCN(c2ccc(NC(=O)c3ccc([N+](=O)[O-])o3)cc2Cl)CC1,i,i,i,?,?
CC1CN(c2nc3ccccn3c(=O)c2/C=C(\C#N)S(=O)(=O)c2ccccc2)CC(C)O1 (centres undefined),i,i,i,i,i
Cc1cccc(NC(=O)CSc2nc(=O)n(Cc3cccnc3)c3c2CCC3)c1,i,nt,i,18µM,i
Cc1ccc(C)c(NC(=S)NCCSc2ccc(Cl)cc2)c1,?,i,i,?,i
SMILES,A549 viability,Nrf2 block,HepG2 viability,TGFb inhibitor,Nrf2 activator
COc1cc(CNc2ccc(CNc3ncn[nH]3)cc2)ccc1OCC(=O)NC(C)(C)C,i,16µM,i,i,i
CN(C)CCCN(C(=O)CCc1ccccc1)c1nc2c(F)cccc2s1,i,?,i,?,i
CCc1ccc2oc(-c3cc(N=Cc4cccc(OC)c4O)ccc3O)nc2c1,i,?,i,i,10µM
CCNC(=S)N1CCN(c2nc(-c3ccc(F)cc3)cs2)CC1,i,18µM,i,i,i
CN1CCN(CC(O)COC(c2ccc(Cl)cc2)c2ccc(Cl)cc2)CC1 (centres undefined),i,i,10µM,?,i
Fc1ccc(-n2nnc(-c3ccccc3Br)n2)cc1,i,i,i,i,i[9.22 µM]
COc1cccc(CN(C)CC(=O)Nc2ccccc2C(=O)Nc2ccccc2)c1OC,?,23.1µM,i,i,i
O=C(/C=C/Nc1cccc(O)c1)c1ccccc1,i,i,i,i,14µM
FC(F)(F)c1ccccc1Cc1c(-c2ccc(Cl)cc2)nc2ccc(Cl)cn12,nt,nt,i,?,i
Cc1cccc(/C=N/NC(=O)c2ccc(NC(=O)c3ccc(Cl)cc3)cc2)n1,i,?,i,13µM,i
Cc1ccc(C2=C(c3ccc([N+](=O)[O-])cc3)C(=O)OC2)cc1C,i,23µM,i,i,i
N#C/C(=C(/O)c1ccc(-c2cccc([N+](=O)[O-])c2)o1)c1nc2ccccc2s1,?,?,i,13µM,?
COc1ccccc1N1CCN(C(=O)CCCNC(=O)Cn2cnc3sc(C)c(C)c3c2=O)CC1,i,23.1µM,i,i,i
CC(C)(C)c1ccc(Cn2nnc3c(=O)[nH]c(C4CCCN(C(=O)c5cccs5)C4)nc32)cc1 (centres undefined),i,23µM,i,?,i
Cc1nc(SCc2nc3ccccc3[nH]2)c2oc3ccccc3c2n1,i,?,i,i,i
CN1CCN(c2cc3c(c4c2[nH]c2ccccc24)C(=O)CC(C)(C)C3)CC1,i,i,11.2µM,?,i
COc1ccc(CNC(=O)[C@H](C)NC(=O)N2CCn3c2nc2ccccc23)cc1,i,i,i,i,i
CCCP(=O)(CC(=O)N(CC)CC)c1ccccc1 (centres undefined),i,i,i,i,i
O=C(O)c1ccc(COc2ccccc2/C=C2\NC(=O)N(Cc3ccccc3)C2=O)cc1,i,i,i,i,i
Nc1cc(-c2ccncc2)c[nH]c1=O,i,i,i,i,i
O=C1CC(NS(=O)(=O)c2cccnc2)CN1c1ccccc1 (centres undefined),i,i,i,i,i
CC(=Nc1ccc(O)cc1)c1sc2ccccc2c1O,i,?,i,i,?
Cc1cc(C)cc(NS(=O)(=O)c2ccc3c(c2)OCC(C(=O)N2CCCC2)O3)c1 (centres undefined),i,i,i,?,i
O=C1NCC(Nc2ccc(Cl)cc2)C(=O)N1 (centres undefined),i,i,i,i,i
CC1CCc2c(cc(-c3ccccc3)n2-c2ccc(C(=O)NC(C)C)cc2)C1 (centres undefined),?,?,i,7.94µM,2.82µM
O=C(NCc1cccnc1)/C(=C\c1ccc(-c2ccc(Cl)c(Cl)c2)o1)S(=O)(=O)c1ccccc1,?,18µM,i,4.5µM,?
